Assay results: PubChem BioAssay AID2778 (National Center for Advancing Translational Sciences (NCATS), 2010)
Results filed as inconclusive are left out. Calls of active or inactive are those of the source. The call rests on the fitted dose curve; in most records, active means well fitted inhibition curve with a large enough effect; inconclusive means small, poorly fitted or top-dose-only effect, or effect the other way; inactive means flat fitted curve, though single readings scatter.

target: Menin (Homo sapiens) (UniProt O00255); assay: Confirmation of Inhibitors Targeting the Menin-MLL Interaction in MLL Related Leukemias: Confirmation in an HTRF (commercial TR-FRET) Assay using His-tagged menin and biotin-labeled MLL peptide; settings: His-menin / biotin-MLL peptide binding; series mostly up to 126 µM; activity change, negative = inhibition: at the top concentration
Sequence (O00255 whole entry, looked up): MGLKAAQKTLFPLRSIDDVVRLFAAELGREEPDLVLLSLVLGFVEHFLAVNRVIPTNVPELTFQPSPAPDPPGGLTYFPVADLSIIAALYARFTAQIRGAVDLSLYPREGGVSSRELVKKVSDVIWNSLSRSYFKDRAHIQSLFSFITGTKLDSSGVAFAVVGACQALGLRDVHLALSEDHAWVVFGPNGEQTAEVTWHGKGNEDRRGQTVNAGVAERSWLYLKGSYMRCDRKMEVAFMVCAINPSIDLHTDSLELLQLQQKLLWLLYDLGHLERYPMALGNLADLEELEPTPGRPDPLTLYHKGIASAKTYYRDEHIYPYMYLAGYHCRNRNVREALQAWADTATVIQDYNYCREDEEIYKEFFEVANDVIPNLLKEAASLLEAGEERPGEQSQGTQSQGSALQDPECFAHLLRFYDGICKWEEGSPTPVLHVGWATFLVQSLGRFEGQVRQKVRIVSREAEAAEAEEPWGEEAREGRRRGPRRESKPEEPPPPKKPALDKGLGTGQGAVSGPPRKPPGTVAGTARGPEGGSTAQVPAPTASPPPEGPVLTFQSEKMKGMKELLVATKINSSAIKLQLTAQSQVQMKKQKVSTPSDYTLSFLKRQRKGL
Procedure, shortened: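 HTRF: His6-menin (200 nM) and biotin-MLL-w.t. peptide (80 nM) preincubated 15 min, then compounds 1 hr at ambient, before Eu-cryptate anti-His (3.5 nM) and streptavidin-XL665 (10 nM) for 1 h; 50 mM Tris-HCl pH 7.5, 50 mM NaCl, 1 mM DTT, BSA.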
On the % scale 0 is the no-effect control and ±100 the full control effect; potency means the concentration at half of the fitted maximal effect.

Activity change, negative = inhibition, inactive:
CCCn1c(=O)c(C(=O)Nc2ccccc2C(=O)OCC)c(O)c2ccccc21 2.41% [at 383 µM]
O=C(Nc1nccs1)C(Br)C(Br)c1ccccc1 (stereo not given) -8.15% [at 383 µM]
CCOC(=O)N1CCN(C(=O)c2oc3ccc(S(=O)(=O)N(CC)CC)cc3c2C)CC1 -0.309% [at 383 µM]
CCOC(=O)Cn1cnc2scc(-c3ccc(C)c(C)c3)c2c1=O -3.26%
Cc1ccccc1CN1CCN(C(C)C(=O)NCc2ccccc2)CC1 (stereo not given) -4.31%
COc1ccc(-c2csc(NC(=O)c3cc(-c4cccs4)nc4ccccc34)n2)c(OC)c1 -9.61%
COc1cccc(-c2nn(-c3ccccc3)cc2/C=C\C(=O)c2cccs2)c1 3.61%
COc1ccccc1/C=N/n1c(N)c(S(=O)(=O)c2cccs2)c2nc3ccccc3nc21 -7.78% [at 383 µM]
CC(=O)N1CCCc2cc(S(=O)(=O)N3CCCC(C(=O)N4CCN(c5ccccc5)CC4)C3)ccc21 (stereo not given) -9.1%
COc1ccc(NC(=O)NC2(C(=O)N3CCOCC3)CCCCC2)cc1 -4.37%
COC(=O)Cc1c(C)nc2nc(-c3ccc(OC)cc3)[nH]n2c1=O -3.42% [at 383 µM]
CCCOc1ccc(C(=O)N2CCN(Cc3ccc4c(c3)OCO4)CC2)cc1 1.23%
O=C(CSc1ccc(Cl)cc1)Nc1ccc(NC(=O)c2ccco2)cc1 -28.2%
CN(C)c1ccc(N=Nc2ccc(C(=O)O)cc2)cc1 4.67%
O=C(CCn1nc(-c2ccccc2)ccc1=O)N1CCN(c2ccccn2)CC1 4.1%
O=C(Nc1ccc(F)c(Cl)c1)c1cc(-c2ccco2)on1 -9.72%
COc1ccc(CNC(=O)C(c2ccc(O)cc2)N(Cc2ccco2)C(=O)c2snc(C(N)=O)c2N)cc1 (stereo not given) -9.89%
Cc1cc2c(c(=O)n1Cc1ccccc1)C1O[C@](c3ccsc3)(Cc3cc(C#N)ccc31)O2 -8.97% [at 31.5 µM]
O=C(N/N=C/c1cn(-c2cccs2)nc1-c1ccccc1)c1ccccc1O -10.9% [at 383 µM]
CCOc1cc(C(c2c(C)[nH][nH]c2=O)c2c(C)[nH][nH]c2=O)cc(Br)c1OC -4.43% [at 383 µM]
OC(c1ccccn1)(c1ccccn1)c1ccccn1 -6.19% [at 383 µM]
Cn1ncc2c(N3CCCCC3)nc(NCCCO)nc21 -5.5%
CN1[C@H](CC(=O)c2ccccc2)CCC[C@H]1C[C@@H](O)c1ccccc1 0.991% [at 383 µM]
O=C(N1CCOCC1)N1CCN(S(=O)(=O)c2ccc(Cl)cc2)CC1 5.87%
COC(=O)c1cc(CNC(=O)CCCSc2ccccc2)ccc1OC 3.68%
O=C(Cn1nc(-c2ccccc2)ccc1=O)N1CCCCC1 3.9% [at 383 µM]
Cc1ccc(C(=O)Sc2cccccc2=O)cc1 17.3% [at 383 µM]
C=CCN(CC=C)S(=O)(=O)c1ccc(NC(=S)NC(=O)/C=C/c2cccc3ccccc23)cc1 -9.11%
Cc1c(F)cccc1NS(=O)(=O)c1ccc2c(c1)c(C)cc(=O)n2C 7.52%
CSC[C@@H]1NC(=S)N(c2ccc(C)cc2)C1=O -2.46%
Nc1cccc2c1C(=O)N(C(=O)c1ccco1)C2=O 13%

Potency, active:
CC(=O)Nc1ccc(-c2cc(-c3ccc(NC(C)=O)cc3)nc(-c3ccc(NC(C)=O)cc3)n2)cc1 79.4 µM
N=C1c2ccccc2CN1c1ccc(N2CCOCC2)c(S(=O)(=O)Nc2ccc(Cl)cc2)c1 79.4 µM
CCNc1ccccc1CP(=O)(c1ccccc1)c1ccccc1O (stereo not given) 89.1 µM
COc1ccccc1NS(=O)(=O)c1cc(N2Cc3ccccc3C2=N)ccc1N1CCOCC1 89.1 µM
